In all, about 110,000 compounds were measured (“z-score”: median about -0.1, highest 2% from about 2 on). Many of the other results were omitted from the sample, so the highest values are more common in it than they were. The source made the active and inactive calls.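 How the source made its calls: active means z-score in the third read window above 3 or below -3; inactive means the rest.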
molecular target: Metabotropic glutamate receptor 8 (Rattus norvegicus) (UniProt P70579); assay: rat mGluR8 modulators via GIRK flux, primary screen, cell-based, thallium flux, HTS (AID 488969); conditions: HEK293 rat mGluR8, GIRK (G protein-gated inwardly rectifying potassium channel) thallium flux, FluoZin2; at 10 µM; stronger effect = higher value; submaximal glutamate (EC20) added with thallium
Sequence (P70579 whole entry, looked up): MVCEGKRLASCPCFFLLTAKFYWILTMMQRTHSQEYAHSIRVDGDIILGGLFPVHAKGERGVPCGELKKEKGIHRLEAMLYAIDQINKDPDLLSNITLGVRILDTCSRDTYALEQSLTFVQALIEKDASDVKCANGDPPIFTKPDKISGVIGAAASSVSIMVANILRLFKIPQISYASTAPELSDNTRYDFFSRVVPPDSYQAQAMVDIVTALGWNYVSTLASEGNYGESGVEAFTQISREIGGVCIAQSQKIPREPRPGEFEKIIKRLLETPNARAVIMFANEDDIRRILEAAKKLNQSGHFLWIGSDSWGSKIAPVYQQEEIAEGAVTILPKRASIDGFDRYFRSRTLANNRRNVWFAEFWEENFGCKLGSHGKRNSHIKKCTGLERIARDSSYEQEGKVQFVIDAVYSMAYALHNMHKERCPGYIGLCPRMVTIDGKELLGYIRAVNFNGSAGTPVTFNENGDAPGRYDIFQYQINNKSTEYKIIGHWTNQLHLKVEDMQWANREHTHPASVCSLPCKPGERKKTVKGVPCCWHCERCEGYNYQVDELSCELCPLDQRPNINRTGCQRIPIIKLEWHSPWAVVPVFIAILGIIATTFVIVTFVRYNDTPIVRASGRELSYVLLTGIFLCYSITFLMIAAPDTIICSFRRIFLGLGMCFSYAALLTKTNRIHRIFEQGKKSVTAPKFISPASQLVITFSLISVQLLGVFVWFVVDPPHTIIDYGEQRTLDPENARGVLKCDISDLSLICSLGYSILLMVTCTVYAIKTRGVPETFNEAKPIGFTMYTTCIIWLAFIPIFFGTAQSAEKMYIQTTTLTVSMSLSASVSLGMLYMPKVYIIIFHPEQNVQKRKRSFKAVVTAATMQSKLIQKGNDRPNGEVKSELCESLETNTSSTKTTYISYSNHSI

| Compound | z-score |
| --- | --- |
| Cc1cc(Nc2ccc(Cl)cc2)nc(NCc2ccccc2)n1 | -0.173 |
| CC(C)c1nc(=S)n(-c2ccccc2)[nH]1 | 4.41 (active) |
| C=CCN(CC=C)C(=S)Nc1ccccc1 | -0.0866 |
| COCCCNC(=O)CS(=O)(=O)Cc1nc(-c2cccc(OC)c2)oc1C | 0.565 |
| CCOc1cc(C2NN=C(c3ccccc3)S2)ccc1OCc1ccccc1Cl (stereo not drawn) | 0.78 |
| Cc1ccc(C(=O)NC(=S)Nn2cnnc2)cc1 | -0.262 |
| CC(=O)c1c(C)[nH]c(C(=O)N2CCN(C(=O)c3ccco3)CC2)c1C | -0.564 |
| Oc1csc(Cc2nc(-c3ccc4ccccc4c3)cs2)n1 | -0.78 |
| COc1ccc(CCNC(=S)NC(=O)c2ccccc2)cc1OC | 0.202 |
| CC(C)Cn1c(SCC(=O)N2CCCCC2)nc2ccccc2c1=O | -0.537 |
| Cc1ccc2c(c1)C1CCCC3C1N2CC(=O)N3Cc1ccccc1 (stereo not drawn) | -0.338 |
| COC(=O)C1=C(C)N(Cc2ccc(OC)cc2)C(=O)C1 | -0.151 |
| Cc1cc(C)cc(C(=O)n2cnnc2N)c1 | -0.0618 |
| O=C(CCc1c[nH]c2ccccc12)NCc1ccc2c(c1)OCO2 | -0.143 |
| COC(=O)c1ccc(NC(=S)NC(=O)c2c(Cl)cnn2C)cc1 | 10.1 (active) |
| COc1cccc(NC(=O)C(Sc2nc3ccccc3c(=O)n2CC(C)C)c2ccccc2)c1 (stereo not drawn) | 2.63 |
| COc1ccc(CN(Cc2nc3ccccc3c(=O)[nH]2)C(=O)NC2CCCCC2)cc1 | -0.301 |
| Cc1ccc(C2C(/C=C3/SC(=S)NC3=O)=C(c3cccs3)Oc3ccccc32)cc1 (stereo not drawn) | 2.55 |
| CCCCOc1ccc(C(=O)N2CC(C)OC(C)C2)cc1 (stereo not drawn) | -0.154 |
| O=C(Nc1nc2ccc(Cl)cc2s1)c1ccco1 | -0.371 |
| COc1ccc(OC)c(CCNC(=O)CN2C(=O)CC(C)(C)S(=O)(=O)c3ccccc32)c1 | 0.0628 |
| Cc1nc2ccc(F)cc2cc1C(=O)NCc1ccco1 | -0.0284 |
| CCOc1ccc(OCCSc2nc3ccccc3[nH]2)cc1 | 3.67 (active) |
| O=C(Nc1ccc(Br)cc1F)c1ccc2c(c1)N(Cc1ccccc1)C(=O)CS2=O (stereo not drawn) | 1.3 |
| NC(=O)c1cccnc1Sc1ccc(Cl)cc1 | -0.431 |

| Compound | z-score |
| --- | --- |
| COc1ccc(Nc2ccc(S(=O)(=O)N3CCCCC3)cc2[N+](=O)[O-])cc1OC | 2.43 |
| COc1ccccc1NC(=O)c1cccc(NC(=O)c2ccco2)c1 | -0.669 |
| CCCCC(=O)Nc1ccc(C(=O)Nc2cccnc2)cc1 | 0.0123 |
| CCOC(=O)C1=C(CNCc2ccccc2Cl)NC(=O)NC1c1ccc2c(c1)OCO2 (stereo not drawn) | 0.278 |
| CCOC(=O)c1nnn(CC(=O)Nc2ccccc2OC)c1C(=O)OCC | -0.326 |
| CC(=O)N1c2ccccc2C(C)(c2ccccc2)CC1(C)C (stereo not drawn) | -0.236 |
| O=C(C1CCCN1S(=O)(=O)c1cccc2cccnc12)N1CCc2ccccc21 (stereo not drawn) | 2.97 |
| CCc1nnc(NS(=O)(=O)c2ccc(NC(=S)NC(=O)c3ccc(F)cc3)cc2)s1 | 0.102 |
| O=C(NCCc1c[nH]c2ccccc12)c1cc2sccc2n1Cc1ccccc1 | -0.216 |
| CC(C)C(=O)Nc1nc2c(ncn2C2CC(O)C(CO)O2)c(=O)[nH]1 (stereo not drawn) | -0.334 |
| CC(=O)Oc1ccc(-c2cccc(C(=O)O)c2)cc1 | -0.607 |
| O=C(O)CCn1c(SCc2cccc3ccccc23)nc2ccccc21 | 2.1 |
| Cc1cccc(CCNC(=O)C2CCC(CNc3c(N4CCCC4)c(=O)c3=O)CC2)c1 (stereo not drawn) | -0.262 |
| COC(=O)c1sc(NC(=S)NC(=O)c2ccccc2)nc1C | 2.47 |
| COc1cccc(/C(O)=C2/C(=O)C(=O)N(CCN(C)C)C2c2ccccn2)c1 (stereo not drawn) | -0.249 |
| COc1ccc(C(CCNCc2ccccc2)c2ccc(F)cc2)cc1 (stereo not drawn) | 1.8 |
| N#CCCn1cc(C(CC(=O)c2ccccc2)C(=O)O)c2ccccc21 (stereo not drawn) | -0.0596 |
| CC(C)N(Cc1nc(-c2ccccc2)no1)C(=O)CCCN1C(=O)c2ccccc2C1=O | -0.305 |
| COc1ccc2nc(N)sc2c1 | 0.0701 |
| CC(C)NS(=O)(=O)c1ccc(OCC(=O)Nc2ccc3c(c2)OCO3)c(Cl)c1 | 3.09 (active) |
| O=C(CCS(=O)(=O)Cc1ccccc1)N1CCc2ccccc2C1 | -0.136 |
| COc1cccc(-c2ccc(=O)n(CC(=O)Nc3cc4c(cc3NC(C)=O)OCCO4)n2)c1 | 2.05 |
| N#Cc1ccc(-n2c(-c3ccccc3)nnc2-c2ccccc2)cc1C#N | 0.19 |
| CCCCn1c(-c2ccoc2C)n[nH]c1=S | 0.216 |
| NS(=O)(=O)c1ccc(CCNC(=O)CSc2ccccc2)cc1 | 0.222 |

| Compound | z-score |
| --- | --- |
| CSc1nc(N(C)C)nc(N2CC(=O)N(CCNS(=O)(=O)c3ccc(C)cc3)C2=N)n1 | -0.172 |
| Cc1ccc(-c2n[nH]c(=S)n2/N=C\c2ccco2)cc1 | -0.16 |
| COc1ccc(NC(=O)c2ccco2)cc1NC(=O)c1ccc(Br)o1 | -0.82 |
| COc1cc(NC(=O)COc2cccc(OC)c2)cc(OC)c1 | 0.638 |
| CCC(C)n1ncn(-c2ccc(N3CCN(c4ccc(OC)cc4)CC3)cc2)c1=O (stereo not drawn) | -0.724 |
| Cc1occc1C(=O)N/N=C/c1cccs1 | 0.00925 |
| Cc1ccccc1NC(=O)CSc1nc(COc2ccccc2)nc2ccccc12 | 0.264 |
| CC(=O)C(C)Oc1ccc2c3c(c(=O)oc2c1C)CCCC3 (stereo not drawn) | -1.13 |
| O=C(/C=C/c1c(Cl)cccc1Cl)N1CCN(c2ncccn2)CC1 | -0.303 |
| Cc1ccc(C)c(OCC(=O)Nc2nc3ccc([N+](=O)[O-])cc3s2)c1C | 2.46 |
| Cc1nc(C)c(C(=O)Nc2ccc(Oc3ccccc3)cc2)o1 | 6.45 (active) |
| Cc1ccc(-c2cc(C(=O)Nc3cnn(C(C)C)c3)no2)cc1 | 0.74 |
| Cc1ccc(-c2csc3nc[nH]c(=S)c23)cc1C | 15.9 (active) |
| Cc1cc(C)nc(SCC(=O)Nc2nc(-c3ccccc3)c(-c3ccccc3)o2)n1 | -0.522 |
| O=C(c1ccccc1)c1ccc(OCCCN2CCCC2)cc1 | -0.0127 |
| COC(=O)C1=C(C)N(CCc2ccccc2)C(=O)C1 | -0.0388 |
| CCC(C)(C(=O)NC1CCCCC1)N(C(=O)c1ccccn1)c1ccc(C)cc1 (stereo not drawn) | -0.103 |
| CCOC(=O)c1cncc(C(=O)O)c1 | 1.8 |
| O=C(Nc1cccc(Oc2ccc3c(c2)C(=O)NC3=O)c1)c1cccs1 | 0.83 |
| CS(=O)(=O)N(CC(=O)O)c1ccc2c(c1)OCO2 | -2.86 |
| O=C(COc1ccc(S(=O)(=O)NC2CCCCC2)cc1Cl)NCc1cccnc1 | -0.567 |
| Cn1cccc1Cc1nnc(SCC(=O)N2CCCCCC2)n1-c1ccc(F)cc1 | 2.24 |
| CCOC(=O)N1CCC(N2C(=O)c3ccc(C(=O)NCc4ccco4)cc3C2=O)CC1 | -0.36 |

— PubChem BioAssay AID488969 (Vanderbilt High Throughput Screening Facility, 2010)
